# Reference: ChEMBL document CHEMBL1961873, “Compounds: GSK PKIS; Assays: Nanosyn kinase panel” (2012)
# Key:
# [1] = molecular target: T1, Muscle, skeletal receptor tyrosine-protein kinase (Homo sapiens) (UniProt O15146); settings: at 1 µM;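 further: reported value is the mean percent inhibition of MuSK kinase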
# T1 sequence (whole entry): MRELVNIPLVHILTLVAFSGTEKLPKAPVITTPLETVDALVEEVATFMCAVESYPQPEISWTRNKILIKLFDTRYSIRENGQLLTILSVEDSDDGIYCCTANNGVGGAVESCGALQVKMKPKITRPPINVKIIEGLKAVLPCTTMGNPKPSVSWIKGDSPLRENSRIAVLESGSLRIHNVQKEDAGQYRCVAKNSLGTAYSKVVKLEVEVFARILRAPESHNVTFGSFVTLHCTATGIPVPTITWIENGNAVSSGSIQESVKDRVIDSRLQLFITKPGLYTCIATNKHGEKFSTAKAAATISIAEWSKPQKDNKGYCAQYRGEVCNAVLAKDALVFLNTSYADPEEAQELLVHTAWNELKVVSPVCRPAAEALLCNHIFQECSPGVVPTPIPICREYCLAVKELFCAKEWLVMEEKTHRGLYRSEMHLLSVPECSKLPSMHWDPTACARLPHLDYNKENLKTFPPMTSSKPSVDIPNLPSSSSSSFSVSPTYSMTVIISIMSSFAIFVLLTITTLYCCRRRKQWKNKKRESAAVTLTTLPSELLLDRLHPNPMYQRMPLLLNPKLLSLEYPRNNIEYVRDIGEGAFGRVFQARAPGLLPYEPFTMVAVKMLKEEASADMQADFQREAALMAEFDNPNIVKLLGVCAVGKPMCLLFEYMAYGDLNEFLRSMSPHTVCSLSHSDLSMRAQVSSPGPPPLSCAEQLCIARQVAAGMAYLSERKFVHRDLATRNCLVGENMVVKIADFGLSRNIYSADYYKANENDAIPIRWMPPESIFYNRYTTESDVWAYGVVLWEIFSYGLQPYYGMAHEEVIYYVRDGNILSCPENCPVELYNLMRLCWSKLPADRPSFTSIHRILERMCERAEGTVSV
# [2] = molecular target: Platelet-derived growth factor receptor alpha (Homo sapiens) (UniProt P16234); settings: at 0.1 µM
# Platelet-derived growth factor receptor alpha (Homo sapiens), sequence (P16234 whole entry): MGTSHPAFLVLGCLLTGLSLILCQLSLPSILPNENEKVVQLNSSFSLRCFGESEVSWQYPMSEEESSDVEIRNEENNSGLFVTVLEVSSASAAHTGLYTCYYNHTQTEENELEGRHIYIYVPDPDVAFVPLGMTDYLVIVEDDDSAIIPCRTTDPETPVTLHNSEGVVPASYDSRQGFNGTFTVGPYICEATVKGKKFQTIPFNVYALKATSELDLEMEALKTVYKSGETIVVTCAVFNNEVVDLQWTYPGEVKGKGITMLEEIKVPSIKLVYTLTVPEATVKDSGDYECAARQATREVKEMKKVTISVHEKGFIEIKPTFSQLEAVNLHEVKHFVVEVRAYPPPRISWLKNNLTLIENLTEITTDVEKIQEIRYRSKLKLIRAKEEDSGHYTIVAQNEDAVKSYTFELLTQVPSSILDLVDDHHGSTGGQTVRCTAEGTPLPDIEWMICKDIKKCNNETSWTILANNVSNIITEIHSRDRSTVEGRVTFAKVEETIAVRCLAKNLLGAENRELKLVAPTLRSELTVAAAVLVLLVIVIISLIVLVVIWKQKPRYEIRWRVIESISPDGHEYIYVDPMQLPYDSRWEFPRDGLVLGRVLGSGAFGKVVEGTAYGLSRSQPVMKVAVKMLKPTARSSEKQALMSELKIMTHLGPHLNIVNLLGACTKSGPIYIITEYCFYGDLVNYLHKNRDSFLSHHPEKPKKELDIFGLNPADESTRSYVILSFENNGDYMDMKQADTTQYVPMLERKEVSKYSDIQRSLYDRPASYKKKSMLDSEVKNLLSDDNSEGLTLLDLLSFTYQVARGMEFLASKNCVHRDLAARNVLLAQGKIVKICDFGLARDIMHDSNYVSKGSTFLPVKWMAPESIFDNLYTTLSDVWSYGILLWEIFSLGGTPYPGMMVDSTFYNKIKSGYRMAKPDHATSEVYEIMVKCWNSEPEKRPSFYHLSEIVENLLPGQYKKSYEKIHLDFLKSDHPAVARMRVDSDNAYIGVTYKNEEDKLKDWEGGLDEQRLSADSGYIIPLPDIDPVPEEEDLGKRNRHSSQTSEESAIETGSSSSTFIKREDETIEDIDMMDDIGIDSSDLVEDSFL
# [3] = molecular target: Platelet-derived growth factor receptor alpha (Homo sapiens) (UniProt P16234); settings: at 1 µM
# [4] = tested on: Platelet-derived growth factor receptor alpha (Homo sapiens), P16234 [D842V]; settings: at 0.1 µM
# Platelet-derived growth factor receptor alpha (Homo sapiens), P16234 [D842V], sequence (P16234 whole entry D842V): as the sequence (P16234 whole entry) above, with D842V counted along it
# [5] = tested on: Platelet-derived growth factor receptor alpha (Homo sapiens), P16234 [D842V]; settings: at 1 µM
# [6] = tested on: Platelet-derived growth factor receptor alpha (Homo sapiens), P16234 [T674I]; settings: at 0.1 µM
# Platelet-derived growth factor receptor alpha (Homo sapiens), P16234 [T674I], sequence (P16234 whole entry T674I): as the sequence (P16234 whole entry) above, with T674I counted along it
# [7] = tested on: Platelet-derived growth factor receptor alpha (Homo sapiens), P16234 [T674I]; settings: at 1 µM
# [8] = tested on: Platelet-derived growth factor receptor alpha (Homo sapiens), P16234 [V561D]; settings: at 0.1 µM
# Platelet-derived growth factor receptor alpha (Homo sapiens), P16234 [V561D], sequence (P16234 whole entry V561D): as the sequence (P16234 whole entry) above, with V561D counted along it
# [9] = tested on: Platelet-derived growth factor receptor alpha (Homo sapiens), P16234 [V561D]; settings: at 1 µM
# [10] = molecular target: Platelet-derived growth factor receptor beta (Homo sapiens) (UniProt P09619); settings: at 0.1 µM;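 further: reported value is the mean percent inhibition of the kinase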
# Platelet-derived growth factor receptor beta (Homo sapiens), sequence (P09619 whole entry): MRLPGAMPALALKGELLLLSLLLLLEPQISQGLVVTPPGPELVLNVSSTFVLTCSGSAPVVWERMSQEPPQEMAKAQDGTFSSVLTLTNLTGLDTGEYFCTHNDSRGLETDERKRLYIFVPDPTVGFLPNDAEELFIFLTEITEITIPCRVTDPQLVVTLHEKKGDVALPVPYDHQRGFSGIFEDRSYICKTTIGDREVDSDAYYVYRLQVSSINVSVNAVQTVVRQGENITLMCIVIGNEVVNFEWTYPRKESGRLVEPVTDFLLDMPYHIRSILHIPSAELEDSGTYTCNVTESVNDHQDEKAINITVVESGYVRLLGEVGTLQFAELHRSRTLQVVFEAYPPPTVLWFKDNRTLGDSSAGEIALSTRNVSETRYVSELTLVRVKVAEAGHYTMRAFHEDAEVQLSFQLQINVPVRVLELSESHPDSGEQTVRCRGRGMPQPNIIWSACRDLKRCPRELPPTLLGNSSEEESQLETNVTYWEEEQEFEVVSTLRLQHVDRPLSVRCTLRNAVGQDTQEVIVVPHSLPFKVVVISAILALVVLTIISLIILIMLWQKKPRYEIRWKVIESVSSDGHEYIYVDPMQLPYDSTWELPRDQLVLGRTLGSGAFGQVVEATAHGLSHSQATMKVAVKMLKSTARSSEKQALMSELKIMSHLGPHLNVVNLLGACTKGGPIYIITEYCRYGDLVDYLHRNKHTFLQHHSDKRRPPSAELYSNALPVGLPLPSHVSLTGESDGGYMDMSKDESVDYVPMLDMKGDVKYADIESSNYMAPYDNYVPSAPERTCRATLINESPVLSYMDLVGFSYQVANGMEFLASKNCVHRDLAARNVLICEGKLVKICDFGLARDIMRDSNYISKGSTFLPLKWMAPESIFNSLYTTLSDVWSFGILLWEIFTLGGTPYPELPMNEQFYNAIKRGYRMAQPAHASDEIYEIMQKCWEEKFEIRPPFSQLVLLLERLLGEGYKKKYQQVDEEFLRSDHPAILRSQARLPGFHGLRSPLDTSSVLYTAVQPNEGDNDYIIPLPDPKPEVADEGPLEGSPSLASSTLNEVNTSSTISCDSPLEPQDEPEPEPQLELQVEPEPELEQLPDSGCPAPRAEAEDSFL
SMILES,inhibition [1],inhibition [2],inhibition [3],inhibition [4],inhibition [5],inhibition [6],inhibition [7],inhibition [8],inhibition [9],inhibition [10]
COC(=O)c1cncc(/C=C/c2c(C)cc(O)cc2C)c1,3.88%,14.8%,42.8%,0.7%,7.7%,3.58%,6.85%,27%,54.8%,9.77%
NS(=O)(=O)c1ccc(-c2cc3ccncc3cc2OCc2ccccc2)cc1,0.07%,8.15%,13.2%,0.32%,4.83%,3.46%,9.33%,3.67%,6.32%,3.66%
Oc1cccc(-c2nc(-c3ccccc3)[nH]c2-c2ccncc2)c1,8.69%,8.99%,18.5%,4%,13.2%,5.63%,5.18%,2.42%,9.69%,5.66%
CCS(=O)(=O)c1ccc(OC)c(Nc2ncc(-c3cccc(OC)c3)o2)c1,,23.5%,58.4%,10.9%,55.3%,4.09%,10.2%,19.6%,68.7%,43.7%
Cc1ccc(NC(=O)CC2CC2)cc1-c1ccc(C(=O)NCC2CC2)cc1,5.33%,8.04%,13.8%,2.79%,4.37%,3.52%,9.3%,4.68%,5.09%,4.05%
Cc1ccc2c(-c3ccnc(Nc4ccc5c(c4)OCCO5)n3)c(-c3ccc(C(F)(F)F)cc3)nn2n1,-5.36%,3.02%,9.11%,2.16%,3.64%,2.93%,2.96%,1.97%,4.53%,2.08%
OCc1ccc(-c2nc(-c3ccccn3)c(-c3ccc4c(c3)OCO4)[nH]2)cc1,3.91%,9.57%,12.2%,4.62%,6.61%,6.55%,6.47%,3.57%,7.37%,4.87%
Nc1ccc(C#Cc2cncnc2Nc2ccc(OCc3cccc(F)c3)c(Cl)c2)cc1,-0.75%,3.02%,5.52%,2.77%,2.86%,3.22%,5.56%,1.6%,3.26%,3.04%
NS(=O)(=O)c1cccc(-c2cc3ccncc3cc2OCc2ccccc2)c1,4.58%,13.6%,17.2%,2.28%,4.36%,14.8%,6.72%,2.61%,9.52%,7.66%
Cc1ccc2c(-c3ccnc(Nc4cccc(C(F)(F)F)c4)n3)c(-c3ccccc3)nn2n1,5.46%,13.9%,61%,10.5%,38.4%,3.21%,9.14%,14.2%,52%,35.4%
Nc1nccc(C#Cc2cncnc2Nc2ccc(OCc3cccc(F)c3)c(Cl)c2)n1,5.94%,15.4%,15.5%,4.4%,4.87%,5.45%,7.68%,4.25%,4.88%,7.6%
C[C@@H](Oc1cc(-n2cnc3ccc(OCC4CCN(C)CC4)cc32)sc1C(N)=O)c1ccccc1C(F)(F)F,76%,25.1%,69.4%,18.1%,65.6%,4.88%,46%,17.7%,66.2%,56.3%
Cc1cc(-c2ccccn2)cc(C)c1/C=C/c1cncc(-c2nn[nH]n2)c1,5.02%,4.62%,15.4%,-0.56%,2.51%,4.3%,8.72%,3.13%,7.97%,4.53%
CN1CCN(C(=O)c2ccc(NC(=O)Nc3ccc(N(C)c4ccnc(Nc5ccc(CS(C)(=O)=O)cc5)n4)cc3)cc2)CC1,38.9%,59.9%,77.5%,7.23%,46.1%,67.2%,85.5%,75.2%,94.1%,60.3%
CN(c1ccc(NC(=O)Nc2ccc(OC(F)(F)F)cc2)cc1)c1ccnc(Nc2cccc(S(N)(=O)=O)c2)n1,58.5%,76.3%,86.7%,9.66%,46.4%,46.9%,87.1%,87.2%,96.8%,67.5%
[O-][S+]1CCN(Cc2ccc(-c3ccc4ncnc(Nc5ccc(OCc6ccccc6)c(Cl)c5)c4c3)o2)CC1,1.01%,6.03%,11.8%,0.45%,1.95%,3.64%,7.9%,3.07%,6.09%,3.07%
COc1cc2ncnc(Nc3ccc4c(cnn4Cc4ccccc4)c3)c2cc1OC,2.89%,9.97%,36.9%,4%,7.42%,4.73%,17%,6.36%,23.3%,3.39%

SMILES,inhibition [1],inhibition [2],inhibition [3],inhibition [4],inhibition [5],inhibition [6],inhibition [7],inhibition [8],inhibition [9],inhibition [10]
COc1cc(Nc2nccc(-c3cnn4ncccc34)n2)cc(OC)c1,42.5%,19.5%,61.9%,12.6%,60.8%,29%,91.9%,37.5%,75.2%,40.2%
CC(C)c1ccc2c(c1)NC(=O)/C2=N/Nc1ccc(S(N)(=O)=O)cc1,3.81%,6.3%,34.2%,1.62%,17.2%,6.18%,48.9%,21.5%,52.3%,4.34%
COC(=O)Nc1nc2cc(Oc3ccc(NC(=O)Nc4cccc(Br)c4)cc3)ccc2[nH]1,49.3%,75.2%,87.4%,5.64%,13.8%,83.8%,98.1%,84%,94.6%,17.4%
CCn1c(-c2nonc2N)nc2c(C#CC(C)(C)O)nc(OCCNC)cc21,3.32%,3.73%,16.3%,5.07%,17.5%,2.61%,14.2%,3.69%,11.1%,3.31%
Cc1cc(Cl)cc2c1NC(=O)C2=NNc1ccc(S(N)(=O)=O)cc1,0.5%,5.26%,20.5%,4.17%,9.86%,6.4%,9.82%,9.46%,25.8%,2.83%
COc1cc(/C=N/Nc2ncnc3c2cnn3C(C)C)ccc1O,53.2%,17.4%,64.7%,13.3%,61.1%,3.82%,4.12%,12.3%,54.8%,8.52%
NS(=O)(=O)c1ccc(N/N=C2\C(=O)Nc3ccc(Cl)cc32)cc1,12.6%,13.1%,40.6%,4.17%,13.1%,11.4%,62.9%,17.2%,47%,11.1%
Nc1nccc(-c2c(-c3ccc(F)cc3)nn3cc(C(F)(F)F)ccc23)n1,-0.61%,5.02%,5.93%,0.17%,0.96%,-0.84%,1.89%,1.05%,1.99%,0.39%
COc1cc2ncn(-c3cc(OCc4ccccc4S(C)(=O)=O)c(C#N)s3)c2cc1OC,50.6%,59.9%,81.6%,47.5%,88%,7.95%,36.1%,47.3%,87.8%,45.3%
O=S(=O)(CCOCc1ccc(-c2ccc3ncnc(Nc4ccc(OCc5cccc(F)c5)c(Cl)c4)c3c2)o1)c1ccccc1,5.38%,4.21%,10%,0.75%,1.61%,6.02%,8.5%,3.15%,3.68%,2.33%
COc1cccc(-n2ncc3c(N/N=C/c4ccc(S(C)(=O)=O)cc4)ncnc32)c1,23.3%,43.7%,77.8%,51.8%,89%,21%,80.5%,44.1%,86.2%,52.4%
CN(C)CCCn1c(-c2nonc2N)nc2cnccc21,4.01%,6.93%,8.22%,2.47%,3.67%,4.13%,7.54%,1.59%,4.37%,5.05%
CCCN1CCCC(c2ccc(Nc3nc(Nc4cc(F)ccc4C(N)=O)c4cc[nH]c4n3)c(OC)c2)C1 (stereo not drawn),12.2%,10.1%,38.3%,8.12%,39.9%,5.49%,8.24%,6.86%,33.1%,6.16%
O=C(Nc1ccc(Oc2ccc3[nH]c(NC(=O)c4ccco4)nc3c2)cc1)Nc1cc(C(F)(F)F)ccc1F,83.5%,68%,85%,4.64%,31%,43.8%,95.8%,73.2%,95.4%,12.1%
COc1ccc(-c2nn3ncccc3c2-c2ccnc(Nc3cccc(C(F)(F)F)c3)n2)cc1,1.14%,1%,5.9%,1.64%,3.19%,2.26%,5.13%,1.12%,5.31%,-0.23%
FC(F)(F)c1ccc(-c2nn3ncccc3c2-c2ccnc(Nc3ccc4c(c3)OCCO4)n2)cc1,15%,9.5%,19.5%,1.06%,5.73%,,5.8%,6.7%,11.7%,9.78%
CCOc1nccc2c1nc(-c1nonc1N)n2CC,8.7%,11.7%,19.1%,1.89%,6.37%,10.8%,9.83%,6.37%,5.39%,7.89%
